According to PMC11102866, “Nucleosome-bound NR5A2 structure reveals pioneer factor mechanism by DNA minor groove anchor competition”:

What was measured:
[1] = target: NR5A2 wild type;histone octamer (Homo sapiens;, UniProt O00482;C0HKE1;Q6ZWY9;P84244;P62806 1-541;2-130;2-126;2-136;2-103, |); test: SeEN-seq (EMSA of nucleosome library followed by sequencing); 0.8 uM human NR5A2; 20 mM Tris-HCl pH 7.5, 120 mM NaCl, 1 mM MgCl2, 10 uM ZnCl2, 1 mM DTT, 100 ug/ml BSA, room temperature, 30 min; 0.1 uM nucleosome library; high values mean tight binding
[2] = target: mouse Nr5a2 wild type;histone octamer (Mus musculus;, UniProt P45448;C0HKE1;Q6ZWY9;P84244;P62806 1-560;2-130;2-126;2-136;2-103, |); test: SeEN-seq (EMSA of nucleosome library followed by sequencing); 1.2 uM mouse Nr5a2; 20 mM Tris-HCl pH 7.5, 120 mM NaCl, 1 mM MgCl2, 10 uM ZnCl2, 1 mM DTT, 100 ug/ml BSA, room temperature, 30 min; 0.1 uM nucleosome library; high values mean tight binding

B1: 130 (nucleosome)
DNA 1: ATCCTGGAGAATCCCGGTGCCGAGGCCGCTCAATTGGTCGTAGACAGCTCTAGCACCGCTTAAACGCACGTACGCGCTGTCCCCCGCGTTTTAACCGCCAAGGGGATTACTCCCTAGTCTCCAGGCACGTGTTCAAGGCCAACATCCTGTGAT
DNA 2: ATCACAGGATGTTGGCCTTGAACACGTGCCTGGAGACTAGGGAGTAATCCCCTTGGCGGTTAAAACGCGGGGGACAGCGCGTACGTGCGTTTAAGCGGTGCTAGAGCTGTCTACGACCAATTGAGCGGCCTCGGCACCGGGATTCTCCAGGAT
modifications: reconstituted with mouse histones H2A, H2B, H3.3 and H4
In the case of B1, the binding signal [1] is reported as 1.7 log2 enrichment (bound/unbound, relative to Widom 601) and the binding signal [2] is reported as 1.35 log2 enrichment (bound/unbound, relative to Widom 601).

B2: 131 (nucleosome)
DNA 1: ATCCTGGAGAATCCCGGTGCCGAGGCCGCTCAATTGGTCGTAGACAGCTCTAGCACCGCTTAAACGCACGTACGCGCTGTCCCCCGCGTTTTAACCGCCAAGGGGATTACTCCCTAGTCTCCAGGCACGTGTCTCAAGGCCACATCCTGTGAT
DNA 2: ATCACAGGATGTGGCCTTGAGACACGTGCCTGGAGACTAGGGAGTAATCCCCTTGGCGGTTAAAACGCGGGGGACAGCGCGTACGTGCGTTTAAGCGGTGCTAGAGCTGTCTACGACCAATTGAGCGGCCTCGGCACCGGGATTCTCCAGGAT
modifications: reconstituted with mouse histones H2A, H2B, H3.3 and H4
B2 was tested, and the binding signal [1] was 3.61 log2 enrichment (bound/unbound, relative to Widom 601) and the binding signal [2] was 3.22 log2 enrichment (bound/unbound, relative to Widom 601).

B3: 132 (nucleosome)
DNA 1: ATCCTGGAGAATCCCGGTGCCGAGGCCGCTCAATTGGTCGTAGACAGCTCTAGCACCGCTTAAACGCACGTACGCGCTGTCCCCCGCGTTTTAACCGCCAAGGGGATTACTCCCTAGTCTCCAGGCACGTGTCATCAAGGCCAATCCTGTGAT
DNA 2: ATCACAGGATTGGCCTTGATGACACGTGCCTGGAGACTAGGGAGTAATCCCCTTGGCGGTTAAAACGCGGGGGACAGCGCGTACGTGCGTTTAAGCGGTGCTAGAGCTGTCTACGACCAATTGAGCGGCCTCGGCACCGGGATTCTCCAGGAT
modifications: reconstituted with mouse histones H2A, H2B, H3.3 and H4
B3 was tested, and the binding signal [1] was 3.78 log2 enrichment (bound/unbound, relative to Widom 601) and the binding signal [2] was 3.09 log2 enrichment (bound/unbound, relative to Widom 601).

B4: 15 (nucleosome)
DNA 1: ATCCTGGAGAATCCCGGTCAAGGCCACGCTCAATTGGTCGTAGACAGCTCTAGCACCGCTTAAACGCACGTACGCGCTGTCCCCCGCGTTTTAACCGCCAAGGGGATTACTCCCTAGTCTCCAGGCACGTGTCAGATATATACATCCTGTGAT
DNA 2: ATCACAGGATGTATATATCTGACACGTGCCTGGAGACTAGGGAGTAATCCCCTTGGCGGTTAAAACGCGGGGGACAGCGCGTACGTGCGTTTAAGCGGTGCTAGAGCTGTCTACGACCAATTGAGCGTGGCCTTGACCGGGATTCTCCAGGAT
modifications: reconstituted with mouse histones H2A, H2B, H3.3 and H4
B4 was tested, and the binding signal [1] was 1.12 log2 enrichment (bound/unbound, relative to Widom 601) and the binding signal [2] was 1.33 log2 enrichment (bound/unbound, relative to Widom 601).

B5: 127 (nucleosome)
DNA 1: ATCCTGGAGAATCCCGGTGCCGAGGCCGCTCAATTGGTCGTAGACAGCTCTAGCACCGCTTAAACGCACGTACGCGCTGTCCCCCGCGTTTTAACCGCCAAGGGGATTACTCCCTAGTCTCCAGGCACGTCAAGGCCATATACATCCTGTGAT
DNA 2: ATCACAGGATGTATATGGCCTTGACGTGCCTGGAGACTAGGGAGTAATCCCCTTGGCGGTTAAAACGCGGGGGACAGCGCGTACGTGCGTTTAAGCGGTGCTAGAGCTGTCTACGACCAATTGAGCGGCCTCGGCACCGGGATTCTCCAGGAT
modifications: reconstituted with mouse histones H2A, H2B, H3.3 and H4
With B5 the binding signal [1] was 4.33 log2 enrichment (bound/unbound, relative to Widom 601) and the binding signal [2] was 3.32 log2 enrichment (bound/unbound, relative to Widom 601).

B6: 128 (nucleosome)
DNA 1: ATCCTGGAGAATCCCGGTGCCGAGGCCGCTCAATTGGTCGTAGACAGCTCTAGCACCGCTTAAACGCACGTACGCGCTGTCCCCCGCGTTTTAACCGCCAAGGGGATTACTCCCTAGTCTCCAGGCACGTTCAAGGCCAATACATCCTGTGAT
DNA 2: ATCACAGGATGTATTGGCCTTGAACGTGCCTGGAGACTAGGGAGTAATCCCCTTGGCGGTTAAAACGCGGGGGACAGCGCGTACGTGCGTTTAAGCGGTGCTAGAGCTGTCTACGACCAATTGAGCGGCCTCGGCACCGGGATTCTCCAGGAT
modifications: reconstituted with mouse histones H2A, H2B, H3.3 and H4
For B6, the binding signal [1] was 5.29 log2 enrichment (bound/unbound, relative to Widom 601) and the binding signal [2] was 4.1 log2 enrichment (bound/unbound, relative to Widom 601).

B7: 133 (nucleosome)
DNA 1: ATCCTGGAGAATCCCGGTGCCGAGGCCGCTCAATTGGTCGTAGACAGCTCTAGCACCGCTTAAACGCACGTACGCGCTGTCCCCCGCGTTTTAACCGCCAAGGGGATTACTCCCTAGTCTCCAGGCACGTGTCAGTCAAGGCCATCCTGTGAT
DNA 2: ATCACAGGATGGCCTTGACTGACACGTGCCTGGAGACTAGGGAGTAATCCCCTTGGCGGTTAAAACGCGGGGGACAGCGCGTACGTGCGTTTAAGCGGTGCTAGAGCTGTCTACGACCAATTGAGCGGCCTCGGCACCGGGATTCTCCAGGAT
modifications: reconstituted with mouse histones H2A, H2B, H3.3 and H4
With B7 the binding signal [1] was 4.27 log2 enrichment (bound/unbound, relative to Widom 601) and the binding signal [2] was 3.65 log2 enrichment (bound/unbound, relative to Widom 601).

B8: 129 (nucleosome)
DNA 1: ATCCTGGAGAATCCCGGTGCCGAGGCCGCTCAATTGGTCGTAGACAGCTCTAGCACCGCTTAAACGCACGTACGCGCTGTCCCCCGCGTTTTAACCGCCAAGGGGATTACTCCCTAGTCTCCAGGCACGTGTCAAGGCCATACATCCTGTGAT
DNA 2: ATCACAGGATGTATGGCCTTGACACGTGCCTGGAGACTAGGGAGTAATCCCCTTGGCGGTTAAAACGCGGGGGACAGCGCGTACGTGCGTTTAAGCGGTGCTAGAGCTGTCTACGACCAATTGAGCGGCCTCGGCACCGGGATTCTCCAGGAT
modifications: reconstituted with mouse histones H2A, H2B, H3.3 and H4
For B8, the binding signal [1] was 2.87 log2 enrichment (bound/unbound, relative to Widom 601) and the binding signal [2] was 2.23 log2 enrichment (bound/unbound, relative to Widom 601).
